DT40 TDP1 CPT: qHTS for Inhibitors of human tyrosyl-DNA phosphodiesterase 1 (TDP1): qHTS in cells in presence of CPT; Potency, µM (titrated, usually from 46.2 µM), usual class: inhibitors; 12% of 420,000 active; AID 686979, 2013; chicken DT40 Tdp1-/-;hTDP1 cells + 20 nM CPT, ATP luminescence, 48 h; note: nearly all actives have a fitted effect of over 55% in size
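Cell growth measured by CellTiter-Glo luminescence after a minimum 48 h, 37 C compound exposure with 20 nM CPT in Tdp1-knockout DT40 cells stably expressing hTDP1, seeded 400/well; qHTS titration format.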
IL-1B inflam inh: qHTS for Inhibitors of Inflammasome Signaling: IL-1-beta AlphaLISA Primary Screen; activity change, % at 57.5 µM; 4.7% of 360,000 active; THP-1 LPS/ATP IL-1B secretion, AlphaLISA, 16 h; stronger effect = lower value; AID 743279, 2014; in the data active = activity change below about -50%; inconclusive = mostly about -30% to -49%
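THP-1 cells pretreated 1 hr with compounds (up to 57.5 uM final), then stimulated with LPS (250 ng/mL final) plus ATP (1.25 mM final); secreted IL-1B measured by AlphaLISA after 16 hr, decreased signal indicating inhibition.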
DT40 TDP1 no CPT: qHTS for Inhibitors of human tyrosyl-DNA phosphodiesterase 1 (TDP1): qHTS in cells in absence of CPT. 15% of 420,000 active. DT40 Tdp1-/- hTDP1 cells, no CPT, ATP luminescence, 48 h. Potency, µM (top dose mostly 46.2 µM), hits mostly inhibitors; note: nearly all actives have a fitted effect of over 55% in size
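Chicken DT40 Tdp1-/- cells stably complemented with human TDP1 were seeded at 400 cells/well with DMSO in place of 20 nM camptothecin. After compound pinning, cells grew at least 48 hr at 37 °C; viability read by CellTiter-Glo luminescence.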
ALOX12 inh: Primary qHTS assay for inhibitors of human arachidonate 12S-lipoxygenase (ALOX12): Round 2 | Polyunsaturated fatty acid lipoxygenase ALOX12 (Homo sapiens), P18054 | purified 12hLO, xylenol orange hydroperoxide absorbance | Potency, µM (top dose mostly 108 µM), actives largely listed as inhibitors | 1.1% of 580,000 active | AID 1671190, 2021
Target sequence (P18054 whole entry, looked up): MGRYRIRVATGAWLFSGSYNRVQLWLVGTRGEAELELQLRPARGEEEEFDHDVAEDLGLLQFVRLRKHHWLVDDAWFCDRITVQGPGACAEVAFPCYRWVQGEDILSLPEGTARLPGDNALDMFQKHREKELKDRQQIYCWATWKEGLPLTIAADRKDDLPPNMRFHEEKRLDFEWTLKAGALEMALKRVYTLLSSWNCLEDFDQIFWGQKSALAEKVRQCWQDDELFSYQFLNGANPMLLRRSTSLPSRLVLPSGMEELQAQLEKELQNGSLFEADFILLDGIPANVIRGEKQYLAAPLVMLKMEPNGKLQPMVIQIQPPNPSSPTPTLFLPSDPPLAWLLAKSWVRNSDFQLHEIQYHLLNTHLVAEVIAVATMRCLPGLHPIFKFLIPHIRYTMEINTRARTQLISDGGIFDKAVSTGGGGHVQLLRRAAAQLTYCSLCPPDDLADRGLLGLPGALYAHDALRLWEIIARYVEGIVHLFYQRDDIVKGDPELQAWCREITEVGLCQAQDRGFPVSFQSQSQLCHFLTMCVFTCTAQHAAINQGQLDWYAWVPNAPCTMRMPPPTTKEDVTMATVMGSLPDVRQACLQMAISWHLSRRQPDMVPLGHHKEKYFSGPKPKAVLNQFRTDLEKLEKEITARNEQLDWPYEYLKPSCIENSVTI
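Hydroperoxide product was detected by ferrous iron/xylenol orange as the 573 to 405 nm absorbance ratio. Arachidonic acid at 40 uM (final) was turned over for 30 min at room temperature by 150 nM human 12hLO, pH 7.0 Hepes buffer, after 15 min compound preincubation.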
HT1080-NT tox: qHTS for induction of synthetic lethality in tumor cells producing 2HG: qHTS for the HT-1080-NT fibrosarcoma cell line; HT-1080-NT fibrosarcoma viability, CellTiter-Glo ATP luminescence, 48 h; 1.6% of 360,000 active; Potency, µM (titrated, usually from 46.1 µM), most hits filed as cytotoxic;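 note: NT is the 2HG producing partner of a matched IDH1 knockdown line; nearly all actives have a fitted effect of over 55% in size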
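Viability by CellTiter-Glo luminescence after 48 h compound exposure at 37C of HT-1080-NT cells (750/well, RPMI, 5% FBS). % activity scaled between DMSO wells and medium-only wells, then curve-fitted and categorized by curve class.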
HT1080 IDH1KD tx: qHTS for induction of synthetic lethality in tumor cells producing 2HG: qHTS for the HT-1080-IDH1KD cell line | HT-1080 IDH1 knockdown viability, ATP luminescence, 48 h | Potency, µM (series often up to 46.1 µM), most hits filed as cytotoxic | 2% of 360,000 active
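In this qHTS, HT-1080 cells depleted of IDH1 are exposed for 48 h at 37 °C to compound titrations. Toxicity is scored from CellTiter-Glo luminescence, with DMSO as full viability and medium alone as none.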
Hits are given with their value; - = inactive; ? = inconclusive; . = not tested or not shown; ! = not active in a repeat; [ ] = another dose, or the depositor's remark. Many of the other results were omitted from the sample, so hits are more common in it than they were. Unless noted, calls come from the whole dose curve; as a rule, active = well fitted curve in the direction sought with a large enough effect; inconclusive = small, poorly fitted or top-dose-only effect, or another doubt; inactive = no such curve, though single readings can be large; an effect the other way counts as inactive or inconclusive.

SMILES	DT40 TDP1 CPT	IL-1B inflam inh	DT40 TDP1 no CPT	ALOX12 inh	HT1080-NT tox	HT1080 IDH1KD tx
Cc1cc2cc(CN(C(=O)C3CC3)C3CCCC3)c3nnnn3c2cc1C	?	-	21µM	-	-	-
OCCC1CN(Cc2ccccc2OC2CCCC2)CCN1Cc1ccsc1 (stereo unspecified)	?	-	15µM	-	-	-
CCOC(=O)c1c(C)[nH]c(C(=O)COC(=O)c2[nH]c(C)c(C(C)=O)c2C)c1C	4.6µM	-	5.2µM	-	-	-
CCCCCCCCC(=O)N/N=C/c1cccc(Br)c1	-	-60	-	-	-	-
Clc1ccc(CNc2nnnn2-c2ccccc2)c(Cl)c1	?	-	?	-	-	-
CC(C)(C)C1CCc2c(sc(NC(=O)CSc3ncn[nH]3)c2C#N)C1 (stereo unspecified)	?	?	?	?	11µM	11µM
CNc1c([N+](=O)[O-])ncn1C	-	-	-	-	-	-
CCCCOc1ccc(NC(=O)COc2ccccc2C)c2cccnc12	.	.	.	-	.	.
O=C(O)c1ccc2c(c1)c(C(C(=O)O)N1CCN(c3ncccn3)CC1)cn2Cc1ccccc1 (stereo unspecified)	.	.	.	-	.	.
O=C(N/N=C/c1cn(-c2ccccc2)nc1-c1cc2ccccc2o1)c1cccnc1	3.3µM	-222	5.2µM	-	-	-
CC(=O)C1=C(c2ccc(C)c(C)c2)N(C(C)=O)n2c(nnc2-c2ccc(Cl)cc2)S1	5.17µM	.	4.61µM	-	.	.
CC1CCCCN1S(=O)(=O)c1ccc(C(=O)Nc2nnc(-c3ccncc3)o2)cc1 (stereo unspecified)	?	-	?	-	?	?
COCCNC(=O)CCn1ccc2cc(S(=O)(=O)N3CCCCCC3)ccc21	.	.	.	-	.	.
COc1ccc(CCNC(=O)C(=O)NCC2CCCN2S(=O)(=O)c2cccs2)cc1 (stereo unspecified)	?	-	?	-	-	-
CCOC(=O)N1CCN(C(=O)COc2ccc(S(=O)(=O)NC3CCCCC3)cc2C)CC1	?	-	18µM	-	-	-
COc1cccc(C2=NOC(C(=O)NCc3ccco3)C2)c1 (stereo unspecified)	9.2µM	-	13µM	-	?	?
COc1cc(NC(=O)COc2cccc(C)c2C)ccc1NC(=O)c1ccco1	-	-	?	-	-	-
C[S+](=O)([O-])c1cccc(Nc2n[nH]c(C(O)c3ccccc3)n2)c1 (stereo unspecified)	.	.	.	-	.	.
Oc1ccc(C[C@H]2CNC(=S)N2CC2CCCN2C[C@H](Cc2ccccc2)N2C[C@H](Cc3ccc(O)cc3)N(CC3CCCCCC3)C2=S)cc1 (stereo partly specified)	?	?	?	11.2µM	-	?
CCOC(=O)c1c(C)[nH]c(C(=O)COC(=O)[C@H](C)N2C(=O)C3CCCCC3C2=O)c1C (stereo partly specified)	?	-	26µM	-	-	-
CCOc1ccc(/C=N/NC(=O)c2cc(-c3cccn3C)n[nH]2)cc1	-	-59	?	-	-	-
O=C(COc1ccc(F)cc1)Nc1cccc(-c2nc3ccccc3o2)c1	.	.	.	-	.	.
COc1ccc(N2CCN(C(CNS(=O)(=O)c3ccc(OC)c(C)c3)c3ccco3)CC2)cc1 (stereo unspecified)	?	.	23.1µM	-	.	.
Oc1c(Br)cc(Br)cc1/C=N/c1nccs1	?	-	18µM	-	-	-
O=C(Nc1ccnn1C1CCN(Cc2nccs2)CC1)c1ccc2c(c1)OCO2	.	.	.	-	.	.
SMILES	DT40 TDP1 CPT	IL-1B inflam inh	DT40 TDP1 no CPT	ALOX12 inh	HT1080-NT tox	HT1080 IDH1KD tx
CCC(C)(C)c1nnc(NC(=O)Cc2ccccc2)s1	.	.	.	-	.	.
CC(=O)N1c2ccc(S(=O)(=O)N3CCC(C(=O)Nc4cccc(Cl)c4C)CC3)cc2CC1C (stereo unspecified)	14.6µM	.	23.1µM	-	.	.
O=C(CCS(=O)(=O)Cc1ccccc1)Nc1nnc(C(F)(F)F)s1	?	-	?	-	?	?
O=C(Nc1ccc(Cl)c(Cl)c1)N1CCC(c2ccccc2)C1 (stereo unspecified)	?	.	21µM	-	.	.
Cn1c(=O)c2c(nc(NC(CO)CO)n2Cc2ccc(Br)cc2)n(C)c1=O	.	.	.	-	.	.
COCC(=O)NC1CCC12CCN(C(=O)c1ccoc1)CC2 (stereo unspecified)	.	.	.	-	.	.
COc1ccc([C@H]2C[C@H](O)[C@@H](n3cc(C4CC4)nn3)CN2CC2CCCCC2)cc1	?	-	?	-	-	-
CCOc1ccc(NC(=S)Nc2ccccc2C2(C)CC2)cc1	?	?	8.2µM	?	-	-
COCCNC(=O)[C@@H]1C[C@@H](O)CN1C1CCN(C(=O)c2ccc(C(C)C)cc2)CC1	.	.	.	-	.	.
Cc1oc(-c2ccccc2Cl)nc1CN1CCCC1c1ccc(F)cc1 (stereo unspecified)	?	-	-	?	-	-
Cc1ccc(CN2CCN(Cc3cc(=O)c4ccccc4[nH]3)CC2CCO)o1 (stereo unspecified)	-	-	-	-	-	-
CC(c1ccco1)N(C(=O)c1ccc(Cl)c([N+](=O)[O-])c1)c1ccccn1 (stereo unspecified)	21µM	-	21µM	-	-	-
COc1ccc(CCNCc2c(C(=O)O)c(C)n(Cc3ccccc3C)c2C)c(OC)c1	?	.	18µM	-	.	.
Cc1cc(-c2ccc(N3CCOCC3)cc2)nc2ccccc12	20.6µM	-	23.1µM	?	-	-
COc1cc(CCN2C(=O)c3cccc4cccc(c34)C2=O)c(S(=O)(=O)N2CCC(C)CC2)cc1OC	25.9µM	-	2.59µM	?	-	-
CCN1CCN(c2ccc(S(=O)(=O)N3CCCCC3)cc2NC(=O)c2cccc(C)c2)CC1	?	?	?	-	-	-
Cc1ccc(S(=O)(=O)CC(=O)c2ccc(F)cc2)cc1	.	.	.	-	.	.
O=C(CCCSc1nc2ccccc2s1)NCc1ccccc1F	.	.	.	-	.	.
C[C@]12CCC(=O)C=C1CC[C@@H]1[C@@H]2[C@@H](O)C[C@@]2(C)[C@H]1CC[C@]2(O)C(=O)COC(=O)CCC(=O)O	?	?	8.41µM!	-	?	-
COc1ccc(-n2nc3n(c2=O)CCN(Cc2cccc4ccccc24)C3)cc1	.	.	.	-[6.33 µM]	.	.
OCCC1CN(Cc2cccc3nonc23)CCN1Cc1ccsc1 (stereo unspecified)	-	-	-	-	-	-
C=CCNC(=O)N(CCc1ccccn1)Cc1ccc(F)cc1	.	.	.	-	.	.
Cc1cccc(CSc2nnc([C@@H]3CCCN3C(=O)OC(C)(C)C)o2)c1	?	?	?	-	-	-
O=S(=O)(c1ccc(F)cc1)N1CCN(C23CC4CC(CC(C4)C2)C3)CC1	.	.	.	-	.	.
O=c1c2c(n3nnnc3n1-c1ccccc1)-c1ccccc1CC21CCCC1	2.3µM	-	?	-	-	-
CCC1c2nccn2CCCN1C(=O)Cn1cccn1 (stereo unspecified)	.	.	.	-	.	.
COc1cccc(-c2cc(C(=O)NCc3ccco3)no2)c1	-	-	-	-	-	-
CCN(CC)CCN1C(=O)C2C(C(=O)Nc3ccc(C(C)C)cc3)C3C=CC2(O3)C1C(=O)NC1CCCCC1 (stereo unspecified)	-	-	-	-	-	?
CC(C)C1C(C#N)=C(N)Oc2n[nH]c(-c3cccs3)c21 (stereo unspecified)	-	-	-	?	-	-

Screening results (PubChem)
